SARS PLP yeast: qHTS of Yeast-based Assay for SARS-CoV PLP; Potency, µM (doses to about 32.9 µM), for inactives: top-dose activity, positive = growth rescue, usual class: activators; 0.19% of 330,000 active; S. cerevisiae expressing SARS-CoV PLpro, growth rescue; AID 485353, 2010; calls by dose curve; note: potency is the fitted concentration of half-maximal effect; 0% is about no effect; nearly all actives have a fitted effect of over 55% in size
Cycloheximide cs: Cycloheximide Counterscreen for Small Molecule Inhibitors of Shiga Toxin | AID 2314, 2010 | cell reporter, cycloheximide protein synthesis inhibition counterscreen | max response, % | 12% of 300,000 active; in the data active = max response mostly above about 13%, no sharp cut-off; inactive = mostly below about 14%; note: read at 38.3 µM for the half of the compounds with a filed dose; 0% is about no effect
Shiga inhibitor: A qHTS for Small Molecule Inhibitors of Shiga Toxin | AID 2315, 2010 | inhibition, % at 38.7 µM | Vero cells, Shiga toxin protein synthesis inhibition reporter | 9.2% of 290,000 active; in the data active = inhibition mostly above about 28%, no sharp cut-off; inactive = mostly below about 43%; note: 0% is about no effect
AMA1-RON2 inh: qHTS for Inhibitors of AMA1-RON; Towards Development of Antimalarial Drug Lead: Primary Screen; Plasmodium falciparum AMA1 (3D7) - RON2 peptide interaction; 0.2% of 360,000 active; Potency, µM (doses to about 58.2 µM), for inactives: at the highest dose activity change, negative = inhibition, most hits filed as inhibitors; AlphaScreen AMA1-biotinylated RON2 peptide binding; AID 720542, 2013;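 note: potency is the fitted concentration of half-maximal effect; 0% = vehicle wells and -100% = peptide control; nearly all actives have a fitted effect of over 45% in size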
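AMA1 (3D7) with his tag at 25 nM final met compounds first, then biotinylated RON2 peptide at 25 nM; detection used donor plus acceptor beads, 10 µg/mL apiece, read by AlphaScreen after 30 min at room temperature.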
AmpC detergent: qHTS Inhibitors of AmpC Beta-Lactamase (assay with detergent); P00811; 0.041% of 370,000 active; AmpC hydrolysis of nitrocefin, absorbance 480 nm, 0.01% Triton; AID 485294, 2010; Potency, µM (top dose mostly 114 µM), for inactives: top-dose activity change, negative = inhibition, most hits filed as inhibitors;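 note: potency is the fitted concentration of half-maximal effect; 0% = no-compound wells and -100% = no-enzyme wells; nearly all actives have a fitted effect of over 25% in size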
Target sequence (P00811 whole entry, looked up): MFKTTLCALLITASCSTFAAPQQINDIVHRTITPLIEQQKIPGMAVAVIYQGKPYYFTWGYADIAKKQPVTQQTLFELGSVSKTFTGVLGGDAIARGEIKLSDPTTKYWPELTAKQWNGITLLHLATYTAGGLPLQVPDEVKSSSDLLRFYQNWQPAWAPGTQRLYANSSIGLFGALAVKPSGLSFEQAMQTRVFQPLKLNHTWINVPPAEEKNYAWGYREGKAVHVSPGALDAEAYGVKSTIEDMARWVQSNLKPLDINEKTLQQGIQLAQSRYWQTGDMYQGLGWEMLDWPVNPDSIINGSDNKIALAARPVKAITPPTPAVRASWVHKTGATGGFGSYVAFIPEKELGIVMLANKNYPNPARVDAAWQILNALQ
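20 mM phosphate pH 7.0 + 0.01% (detergent screen) or 0.0001% Triton X-100; 5.3 nM AmpC reagent; cpd preinc 15 min RT; nitrocefin (800 uM stock) to start; A480 q20 s × 4 min; Activity was normalised to no-enzyme and no-compound control wells.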
AmpC inh no detg: qHTS Inhibitors of AmpC Beta-Lactamase (assay without detergent). P00811. AmpC nitrocefin hydrolysis, absorbance 480 nm, 0.0001% Triton. Potency, µM (titrated, usually from 57.1 µM), for inactives: at the top dose activity change, negative = inhibition, actives largely listed as inhibitors. 0.52% of 330,000 active;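 note: potency is the fitted concentration of half-maximal effect; plate controls were no compound for no effect and no enzyme for full effect; nearly all actives have a fitted effect of over 20% in size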
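AmpC (5.3 nM in the dispensed reagent) in 20 mM phosphate pH 7.0 with 0.01% (detergent screen) or 0.0001% Triton X-100 was preincubated with compounds for 15 min at room temperature. Nitrocefin was then added from an 800 uM solution, and hydrolysis was followed at 480 nm.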
Starred values were filed as active, the others as inactive; [ ] = another dose, or the depositor's remark. The entries come from a sample that favours hits as a whole. Unless noted, calls come from the whole dose curve; as a rule, active = well fitted curve in the direction sought with a large enough effect; inconclusive = small, poorly fitted or top-dose-only effect, or another doubt; inactive = no such curve, though single readings can be large; an effect the other way counts as inactive or inconclusive.

Results for O=C(Nc1ccc(N2CCCC2)c(Cl)c1)c1ccccc1[N+](=O)[O-] ?
SARS PLP yeast: 17%; Cycloheximide cs: 27*; Shiga inhibitor: 15; AMA1-RON2 inh: -3%; AmpC detergent: -9%; AmpC inh no detg: inconclusive

How did Fc1ccccc1COc1ccc(C(=S)N2CCCC2)cc1 do in these assays?
SARS PLP yeast: -8%; Cycloheximide cs: 34*; Shiga inhibitor: 116*; AMA1-RON2 inh: 4%; AmpC detergent: 0%; AmpC inh no detg: -35%

How did COc1cccc(C2=NOC(C(=O)Nc3ccc(OC)c(OC)c3)C2)c1 (stereo not given) do in these assays?
SARS PLP yeast: 3%; Cycloheximide cs: 17*; Shiga inhibitor: 7; AMA1-RON2 inh: -8%; AmpC detergent: 3%; AmpC inh no detg: 15%

How did COc1ccc(-c2cn(Cc3ccc4c(c3)C(=O)c3ccccc3C4=O)nn2)cc1 do in these assays?
SARS PLP yeast: -6%; Cycloheximide cs: 6; Shiga inhibitor: 14; AMA1-RON2 inh: -1%; AmpC detergent: -8%; AmpC inh no detg: -28%

What do the screens show for `Cc1cccc(-c2nc(CCNC(=O)Cc3ccccc3)cs2)c1`?
AmpC detergent: 2%

Results for O=C(Nc1ccc2c(c1)OCCO2)NC1CCCCC1 ?
SARS PLP yeast: -2%; Cycloheximide cs: 44*; Shiga inhibitor: 53*; AMA1-RON2 inh: 1%; AmpC detergent: inconclusive; AmpC inh no detg: -41%

Results for COc1cc(/C=C/C(=O)OCC(=O)Nc2oc(C)c3c(C)n[nH]c(=O)c23)ccc1OC(F)F ?
SARS PLP yeast: 8%; AMA1-RON2 inh: 22%; AmpC detergent: 2%; AmpC inh no detg: inconclusive

How did COc1ccc(NC(=O)c2ccc(Oc3ncccn3)cc2)cc1 do in these assays?
SARS PLP yeast: 0%; Cycloheximide cs: 22*; Shiga inhibitor: 57*; AMA1-RON2 inh: -6%; AmpC detergent: inconclusive; AmpC inh no detg: -6%

What do the screens show for `Cn1cccc1/C=N/NC(=O)c1cccc(OC(F)(F)C(F)F)c1`?
SARS PLP yeast: -4%; Cycloheximide cs: 30*; Shiga inhibitor: 63*; AMA1-RON2 inh: 3%; AmpC detergent: -8%; AmpC inh no detg: -18%

How did Cc1ccc(C(=O)Nc2nccc(-c3cccs3)n2)cc1 do in these assays?
SARS PLP yeast: -6%; Cycloheximide cs: 28*; Shiga inhibitor: 19; AMA1-RON2 inh: -14%; AmpC detergent: 1%; AmpC inh no detg: -14%

What do the screens show for `NC(=O)Cc1ccc(C(=O)c2ccc(Cl)cc2Cl)s1`?
SARS PLP yeast: -12%; Cycloheximide cs: 23*; Shiga inhibitor: 48*; AMA1-RON2 inh: 3%; AmpC detergent: -5%; AmpC inh no detg: -17%

Results for O=C1CC(c2ccccc2)n2ncnc2N1 (stereo not given) ?
SARS PLP yeast: -2%; Cycloheximide cs: 6; Shiga inhibitor: -12; AMA1-RON2 inh: -6%; AmpC detergent: 1%; AmpC inh no detg: -16%

Results for COc1cccc(/C=N/NC(=O)Cn2nc(C)c([N+](=O)[O-])c2C)c1O ?
SARS PLP yeast: 16%; Cycloheximide cs: -2; Shiga inhibitor: -3; AMA1-RON2 inh: 61%; AmpC detergent: -1%; AmpC inh no detg: -30%

How did COP(=O)(OC)C(NS(=O)(=O)c1ccccc1)C(Cl)(Cl)Cl (stereo not given) do in these assays?
SARS PLP yeast: 1%; Cycloheximide cs: -2; Shiga inhibitor: 16; AMA1-RON2 inh: 8%; AmpC detergent: -1%; AmpC inh no detg: -11%

How did CO/N=C/c1ccc(Oc2ccc([N+](=O)[O-])cc2[N+](=O)[O-])c(OC)c1 do in these assays?
SARS PLP yeast: -16%; Cycloheximide cs: 8; Shiga inhibitor: 12; AMA1-RON2 inh: 7%[2.32 µM]; AmpC detergent: -11%; AmpC inh no detg: -5%

What do the screens show for `Cn1c(O)c(C=Nc2ccc(Br)cc2)c(=O)n(C)c1=O`?
SARS PLP yeast: 4%; Cycloheximide cs: -1; Shiga inhibitor: -11; AMA1-RON2 inh: 0%; AmpC detergent: 6%; AmpC inh no detg: -21%

How did CCc1ccc(NC(=O)Cn2c(=O)n(Cc3ccc(C)cc3)c(=O)c3cccnc32)cc1 do in these assays?
AmpC detergent: 1%

What do the screens show for `O=C(Nc1nccs1)c1ccccn1`?
SARS PLP yeast: 3%; Cycloheximide cs: 67*; Shiga inhibitor: 97*; AMA1-RON2 inh: 100%; AmpC detergent: -12%; AmpC inh no detg: -9%

Results for Nc1ccc(-c2cnc(-c3ccc(N)cc3)nc2)cc1 ?
SARS PLP yeast: 6%; Cycloheximide cs: 51*; Shiga inhibitor: 33; AMA1-RON2 inh: -9%; AmpC detergent: 1%; AmpC inh no detg: -13%

How did Cn1c(SCC(=O)C(C)(C)C)nnc1-c1ccncc1 do in these assays?
SARS PLP yeast: 10%; Cycloheximide cs: -4; Shiga inhibitor: -14; AMA1-RON2 inh: 1%; AmpC detergent: -6%; AmpC inh no detg: -3%

What do the screens show for `CCN(c1ccc(NC(=O)CSc2ccc3c(c2)OCCO3)cc1)C(C)C`?
SARS PLP yeast: 3%; AMA1-RON2 inh: inconclusive; AmpC inh no detg: -13%

How did COc1ccc(/C=N/Nc2nc(N3CCCC3)nc(N3CCCC3)n2)cc1O do in these assays?
SARS PLP yeast: 1%; Cycloheximide cs: 1; Shiga inhibitor: -17; AMA1-RON2 inh: 62%; AmpC detergent: 1%; AmpC inh no detg: -17%

How did O=C(O)c1ccccc1-c1c2cc(I)c(=O)c(I)c-2oc2c(I)c(O)c(I)cc12 do in these assays?
Cycloheximide cs: -2; Shiga inhibitor: -3; AMA1-RON2 inh: 7.9µM*

Results for CCC(=O)Nc1nnc(SCC(=O)Nc2ccc3c(c2)OCO3)s1 ?
SARS PLP yeast: -9%; Cycloheximide cs: -1; Shiga inhibitor: -8; AMA1-RON2 inh: 0%; AmpC detergent: -7%; AmpC inh no detg: -26%

Results for CC/C(=N\NC(=O)Nc1ccccc1)c1ccccc1 ?
SARS PLP yeast: 19%; Cycloheximide cs: 19*; Shiga inhibitor: 37; AMA1-RON2 inh: 0%; AmpC detergent: -3%; AmpC inh no detg: -19%

What do the screens show for `O=C(c1ccc(N2CCCCS2(=O)=O)cc1)N1CCN(c2ccccc2F)CC1`?
SARS PLP yeast: 0%; Cycloheximide cs: 10; Shiga inhibitor: -3; AMA1-RON2 inh: -6%; AmpC detergent: 1%; AmpC inh no detg: 71%

Source: PubChem BioAssay
